# Experimental data as given in the supplement of paper PMC4466140.
# What was measured:
# Experiment in all cases: SPOT peptide array binding signal intensity (averaged, normalized) (arbitrary units (background-subtracted, floor 0; scale differs between SH3 domains)); higher = stronger binding of the SH3 domain to the peptide
# AgAbp1 = molecular target: AgAbp1
# Outline: (§1)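 To measure binding, SH3 domains from four yeast species were fused to GST, expressed in E. coli BL21(DE3) and purified on glutathione Sepharose. Each domain was incubated at 10 μg/ml overnight at 4°C on cellulose membranes with synthetic 15-mer peptides whose cysteines were replaced by serines. Anti-GST antibody, an HRP anti-mouse secondary and luminol were used for detection, and images were quantified with Genespotter. Reported binding signal is normalized, background-subtracted spot intensity averaged over replicates, in arbitrary units that differ between domains.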
# AgBbc1 = molecular target: AgBbc1
# Outline: as §1
# AgBem1-D1 = molecular target: AgBem1-D1
# Outline: as §1
# AgBzz1-D1 = molecular target: AgBzz1-D1
# Outline: as §1
# AgBzz1-D2 = molecular target: AgBzz1-D2
# Outline: as §1
# AgCyk3 = molecular target: AgCyk3
# Outline: as §1
# AgFus1 = molecular target: AgFus1
# Outline: as §1
# AgHof1 = molecular target: AgHof1
# Outline: as §1
# AgHse1 = molecular target: AgHse1
# Outline: as §1
# AgLsb1 = molecular target: AgLsb1
# Outline: as §1
# AgLsb4 = molecular target: AgLsb4
# Outline: as §1
# AgMyo5 = molecular target: AgMyo5
# Outline: as §1
# AgNbp2 = molecular target: AgNbp2
# Outline: as §1
# AgRvs167 = molecular target: AgRvs167
# Outline: as §1
# AgSho1 = molecular target: AgSho1
# Outline: as §1
# AgSla1-D1-D2 = molecular target: AgSla1-D1-D2
# Outline: as §1
# AgSla1-D3 = molecular target: AgSla1-D3
# Outline: as §1
# CaAbp1-D1 = molecular target: CaAbp1-D1
# Outline: as §1
# CaAbp1-D2 = molecular target: CaAbp1-D2
# Outline: as §1
# CaBbc1 = molecular target: CaBbc1
# Outline: as §1
# CaBem1-D1 = molecular target: CaBem1-D1
# Outline: as §1
# CaBzz1-D1 = molecular target: CaBzz1-D1
# Outline: as §1
# CaBzz1-D2 = molecular target: CaBzz1-D2
# Outline: as §1
# CaCyk3 = molecular target: CaCyk3
# Outline: as §1
# CaFus1 = molecular target: CaFus1
# Outline: as §1
# CaHof1 = molecular target: CaHof1
# Outline: as §1
# CaHse1 = molecular target: CaHse1
# Outline: as §1
# CaLsb1 = molecular target: CaLsb1
# Outline: as §1
# CaLsb4 = molecular target: CaLsb4
# Outline: as §1
# CaMyo5 = molecular target: CaMyo5
# Outline: as §1
# CaNbp2 = molecular target: CaNbp2
# Outline: as §1
# CaRvs167 = molecular target: CaRvs167
# Outline: as §1
# CaRvs167-3 = molecular target: CaRvs167-3
# Outline: as §1
# CaSho1 = molecular target: CaSho1
# Outline: as §1
# CaSla1-D1-D2 = molecular target: CaSla1-D1-D2
# Outline: as §1
# CaSla1-D3 = molecular target: CaSla1-D3
# Outline: as §1
# ScAbp1 = molecular target: ScAbp1
# Outline: as §1
# ScBbc1 = molecular target: ScBbc1
# Outline: as §1
# ScBem1-D1 = molecular target: ScBem1-D1
# Outline: as §1
# ScBzz1-D1 = molecular target: ScBzz1-D1
# Outline: as §1
# ScBzz1-D2 = molecular target: ScBzz1-D2
# Outline: as §1
# ScCyk3 = molecular target: ScCyk3
# Outline: as §1
# ScFus1 = molecular target: ScFus1
# Outline: as §1
# ScHof1 = molecular target: ScHof1
# Outline: as §1
# ScHse1 = molecular target: ScHse1
# Outline: as §1
# ScLsb1 = molecular target: ScLsb1
# Outline: as §1
# ScLsb2 = molecular target: ScLsb2
# Outline: as §1
# ScLsb3 = molecular target: ScLsb3
# Outline: as §1
# ScLsb4 = molecular target: ScLsb4
# Outline: as §1
# ScMyo3 = molecular target: ScMyo3
# Outline: as §1
# ScMyo5 = molecular target: ScMyo5
# Outline: as §1
# ScNbp2 = molecular target: ScNbp2
# Outline: as §1
# ScPex13 = molecular target: ScPex13
# Outline: as §1
# ScRvs167 = molecular target: ScRvs167
# Outline: as §1
# ScSho1 = molecular target: ScSho1
# Outline: as §1
# ScSla1-D1-D2 = molecular target: ScSla1-D1-D2
# Outline: as §1
# ScSla1-D3 = molecular target: ScSla1-D3
# Outline: as §1
# SpAbp1-D1 = molecular target: SpAbp1-D1
# Outline: as §1
# SpBbc1 = molecular target: SpBbc1
# Outline: as §1
# SpBzz1-D1 = molecular target: SpBzz1-D1
# Outline: as §1
# SpBzz1-D2 = molecular target: SpBzz1-D2
# Outline: as §1
# SpCyk3 = molecular target: SpCyk3
# Outline: as §1
# SpHof1 = molecular target: SpHof1
# Outline: as §1
# SpHof1-2 = molecular target: SpHof1-2
# Outline: as §1
# SpHof1-3 = molecular target: SpHof1-3
# Outline: as §1
# SpHse1 = molecular target: SpHse1
# Outline: as §1
# SpLsb1 = molecular target: SpLsb1
# Outline: as §1
# SpLsb4 = molecular target: SpLsb4
# Outline: as §1
# SpMyo1 = molecular target: SpMyo1
# Outline: as §1
# SpNbp2 = molecular target: SpNbp2
# Outline: as §1
# SpPex13 = molecular target: SpPex13
# Outline: as §1
# SpRvs167 = molecular target: SpRvs167
# Outline: as §1
# SpSla1-D1-D2 = molecular target: SpSla1-D1-D2
# Outline: as §1
# SpSla1-D3 = molecular target: SpSla1-D3
# Outline: as §1
binder,measurement,setting,value
PLQSKIPMLPSRRTM,SPOT peptide array binding signal intensity,AgAbp1,98.5
same,SPOT peptide array binding signal intensity,AgBbc1,267
same,SPOT peptide array binding signal intensity,AgBem1-D1,26.5
same,SPOT peptide array binding signal intensity,AgBzz1-D1,48
same,SPOT peptide array binding signal intensity,AgBzz1-D2,9
same,SPOT peptide array binding signal intensity,AgCyk3,3
same,SPOT peptide array binding signal intensity,AgFus1,98.5
same,SPOT peptide array binding signal intensity,AgHof1,211
same,SPOT peptide array binding signal intensity,AgHse1,300
same,SPOT peptide array binding signal intensity,AgLsb1,555
same,SPOT peptide array binding signal intensity,AgLsb4,4990
same,SPOT peptide array binding signal intensity,AgMyo5,≤ 0
same,SPOT peptide array binding signal intensity,AgNbp2,302
same,SPOT peptide array binding signal intensity,AgRvs167,483
same,SPOT peptide array binding signal intensity,AgSho1,131
same,SPOT peptide array binding signal intensity,AgSla1-D1-D2,28
same,SPOT peptide array binding signal intensity,AgSla1-D3,6.5
same,SPOT peptide array binding signal intensity,CaAbp1-D1,470
same,SPOT peptide array binding signal intensity,CaAbp1-D2,342
same,SPOT peptide array binding signal intensity,CaBbc1,694
same,SPOT peptide array binding signal intensity,CaBem1-D1,10.5
same,SPOT peptide array binding signal intensity,CaBzz1-D1,274
same,SPOT peptide array binding signal intensity,CaBzz1-D2,224
same,SPOT peptide array binding signal intensity,CaCyk3,18.5
same,SPOT peptide array binding signal intensity,CaFus1,897
same,SPOT peptide array binding signal intensity,CaHof1,1
same,SPOT peptide array binding signal intensity,CaHse1,195
same,SPOT peptide array binding signal intensity,CaLsb1,18.2
same,SPOT peptide array binding signal intensity,CaLsb4,5220
same,SPOT peptide array binding signal intensity,CaMyo5,30
same,SPOT peptide array binding signal intensity,CaNbp2,881
same,SPOT peptide array binding signal intensity,CaRvs167,1060
same,SPOT peptide array binding signal intensity,CaRvs167-3,4
same,SPOT peptide array binding signal intensity,CaSho1,400
same,SPOT peptide array binding signal intensity,CaSla1-D1-D2,1030
same,SPOT peptide array binding signal intensity,CaSla1-D3,332
same,SPOT peptide array binding signal intensity,ScAbp1,34.5
same,SPOT peptide array binding signal intensity,ScBbc1,246
same,SPOT peptide array binding signal intensity,ScBem1-D1,2
same,SPOT peptide array binding signal intensity,ScBzz1-D1,≤ 0
same,SPOT peptide array binding signal intensity,ScBzz1-D2,27
same,SPOT peptide array binding signal intensity,ScCyk3,9
same,SPOT peptide array binding signal intensity,ScFus1,218
same,SPOT peptide array binding signal intensity,ScHof1,79
same,SPOT peptide array binding signal intensity,ScHse1,127
same,SPOT peptide array binding signal intensity,ScLsb1,287
same,SPOT peptide array binding signal intensity,ScLsb2,629
same,SPOT peptide array binding signal intensity,ScLsb3,5990
same,SPOT peptide array binding signal intensity,ScLsb4,2850
same,SPOT peptide array binding signal intensity,ScMyo3,≤ 0
same,SPOT peptide array binding signal intensity,ScMyo5,≤ 0
same,SPOT peptide array binding signal intensity,ScNbp2,760
same,SPOT peptide array binding signal intensity,ScPex13,945
same,SPOT peptide array binding signal intensity,ScRvs167,2220
same,SPOT peptide array binding signal intensity,ScSho1,586
same,SPOT peptide array binding signal intensity,ScSla1-D1-D2,999
same,SPOT peptide array binding signal intensity,ScSla1-D3,514
same,SPOT peptide array binding signal intensity,SpAbp1-D1,149
same,SPOT peptide array binding signal intensity,SpBbc1,14
same,SPOT peptide array binding signal intensity,SpBzz1-D1,953
NNQRRKPLLLNIGDH,SPOT peptide array binding signal intensity,AgAbp1,108
same,SPOT peptide array binding signal intensity,AgBbc1,≤ 0
same,SPOT peptide array binding signal intensity,AgBem1-D1,≤ 0
same,SPOT peptide array binding signal intensity,AgBzz1-D1,≤ 0
same,SPOT peptide array binding signal intensity,AgBzz1-D2,54
same,SPOT peptide array binding signal intensity,AgCyk3,0.5
same,SPOT peptide array binding signal intensity,AgFus1,305
same,SPOT peptide array binding signal intensity,AgHof1,6
same,SPOT peptide array binding signal intensity,AgHse1,1660
same,SPOT peptide array binding signal intensity,AgLsb1,≤ 0
same,SPOT peptide array binding signal intensity,AgLsb4,≤ 0
same,SPOT peptide array binding signal intensity,AgMyo5,1
same,SPOT peptide array binding signal intensity,AgNbp2,68.5
same,SPOT peptide array binding signal intensity,AgRvs167,5.67
same,SPOT peptide array binding signal intensity,AgSho1,24.5
same,SPOT peptide array binding signal intensity,AgSla1-D1-D2,175
same,SPOT peptide array binding signal intensity,AgSla1-D3,5.5
same,SPOT peptide array binding signal intensity,CaAbp1-D1,330
same,SPOT peptide array binding signal intensity,CaAbp1-D2,458
same,SPOT peptide array binding signal intensity,CaBbc1,≤ 0
same,SPOT peptide array binding signal intensity,CaBem1-D1,≤ 0
same,SPOT peptide array binding signal intensity,CaBzz1-D1,≤ 0
same,SPOT peptide array binding signal intensity,CaBzz1-D2,≤ 0
same,SPOT peptide array binding signal intensity,CaCyk3,1.5
same,SPOT peptide array binding signal intensity,CaFus1,1030
same,SPOT peptide array binding signal intensity,CaHof1,≤ 0
same,SPOT peptide array binding signal intensity,CaHse1,21
same,SPOT peptide array binding signal intensity,CaLsb1,0.5
same,SPOT peptide array binding signal intensity,CaLsb4,≤ 0
same,SPOT peptide array binding signal intensity,CaMyo5,≤ 0
same,SPOT peptide array binding signal intensity,CaNbp2,528
same,SPOT peptide array binding signal intensity,CaRvs167,12
same,SPOT peptide array binding signal intensity,CaRvs167-3,35.8
same,SPOT peptide array binding signal intensity,CaSho1,420
same,SPOT peptide array binding signal intensity,CaSla1-D1-D2,≤ 0
same,SPOT peptide array binding signal intensity,CaSla1-D3,2.25
same,SPOT peptide array binding signal intensity,ScAbp1,442
same,SPOT peptide array binding signal intensity,ScBbc1,≤ 0
same,SPOT peptide array binding signal intensity,ScBem1-D1,3
same,SPOT peptide array binding signal intensity,ScBzz1-D1,16.5
same,SPOT peptide array binding signal intensity,ScBzz1-D2,≤ 0
same,SPOT peptide array binding signal intensity,ScCyk3,33
same,SPOT peptide array binding signal intensity,ScFus1,272
same,SPOT peptide array binding signal intensity,ScHof1,0.5
same,SPOT peptide array binding signal intensity,ScHse1,1820
same,SPOT peptide array binding signal intensity,ScLsb1,≤ 0
same,SPOT peptide array binding signal intensity,ScLsb2,≤ 0
same,SPOT peptide array binding signal intensity,ScLsb3,68
same,SPOT peptide array binding signal intensity,ScLsb4,≤ 0
same,SPOT peptide array binding signal intensity,ScMyo3,≤ 0
same,SPOT peptide array binding signal intensity,ScMyo5,≤ 0
same,SPOT peptide array binding signal intensity,ScNbp2,112
same,SPOT peptide array binding signal intensity,ScPex13,≤ 0
same,SPOT peptide array binding signal intensity,ScRvs167,4.33
same,SPOT peptide array binding signal intensity,ScSho1,676
same,SPOT peptide array binding signal intensity,ScSla1-D1-D2,37
same,SPOT peptide array binding signal intensity,ScSla1-D3,≤ 0
same,SPOT peptide array binding signal intensity,SpAbp1-D1,384
same,SPOT peptide array binding signal intensity,SpBbc1,0.5
same,SPOT peptide array binding signal intensity,SpBzz1-D1,136
same,SPOT peptide array binding signal intensity,SpBzz1-D2,≤ 0
same,SPOT peptide array binding signal intensity,SpCyk3,≤ 0
same,SPOT peptide array binding signal intensity,SpHof1,93.2
same,SPOT peptide array binding signal intensity,SpHof1-2,2.5
same,SPOT peptide array binding signal intensity,SpHof1-3,892
same,SPOT peptide array binding signal intensity,SpHse1,1730
same,SPOT peptide array binding signal intensity,SpLsb1,≤ 0
same,SPOT peptide array binding signal intensity,SpLsb4,≤ 0
same,SPOT peptide array binding signal intensity,SpMyo1,≤ 0
same,SPOT peptide array binding signal intensity,SpNbp2,133
same,SPOT peptide array binding signal intensity,SpPex13,≤ 0
same,SPOT peptide array binding signal intensity,SpRvs167,≤ 0
same,SPOT peptide array binding signal intensity,SpSla1-D1-D2,≤ 0
same,SPOT peptide array binding signal intensity,SpSla1-D3,≤ 0
